Potency data for 45 compounds are collected here from PubChem BioAssay AID651635 (National Center for Advancing Translational Sciences (NCATS), 2012).

Structures are written as SMILES. Hit rate of the full screen: of about 400,000 compounds, about 1,900 (0.47%) were called active. Entries that show only a call come without a potency. About 14% were inconclusive and are not listed. This is one part of a sample in which actives are shown more often than they occur. The call rests on the fitted dose curve; in most records, active means well fitted cell-killing curve with a large enough effect; inconclusive means small, poorly fitted or top-dose-only effect, or effect the other way; inactive means no such curve, though single readings can be large or run the other way.
Potency means the concentration at half of the fitted maximal effect.

This assay in a line: Viability Counterscreen for Primary qHTS for Inhibitors of ATXN expression. Further: nearly all actives have a fitted effect of over 40% in size. The following applies: S2 cells (HEK-293 line with an ATXN2-luciferase reporter) viability, CellTiter-Fluor protease fluorescence, 24 h; series mostly up to 56.7 µM. From the text: Spinocerebellar ataxia type 2 (SCA2) is a multisystem neurodegenerative disease caused by a dominantly-acting mutation leading to expansion of a polyQ domain in the ataxin-2 protein (ATXN2). SCA2 patients develop progressive ataxia and later lose function in other neuronal systems. Prominent parkinsonian signs develop in some patients. Similar to many neurodegenerative disorders, no symptomatic or disease-modifying treatments are known.
The primary objective of the proposed research is to identify compounds inhibiting ATXN2 expression and to test them for efficacy in SCA2 mouse models. To this end, we have developed a cell-based assay paired with an in vivo mouse model using identical luciferase expression constructs. This approach takes advantage of an ATXN2-luciferase transgene, with the luciferase gene flanked by the upstream and downstream portions of the ATXN2 gene. This primary assay was tested against the NIH Molecular Libraries Small Molecule Repository (MLSMR).
NIH Chemical Genomics Center [NCGC]
NIH Molecular Libraries Probe Centers Network [MLPCN]
Assay Submitter (PI): Daniel Scoles, University of Utah
PROTOCOL TABLE (as described by Inglese J, Shamu CE and Guy RK. 2007)
SEQUENCE No. (e.g., 1, 2, 3, etc.); […] (e.g., Cells, Incubation, Reagent, etc.); VALUE; DESCRIPTION.
1; Cells; 4 uL; white, solid bottom, 1536-well Greiner assay plate.
2; Incubation; 2 hr; 37 degree C in 5% humidified CO2.
3; Compounds; 23 nL; Kalypsis pintool (Wako USA) equipped with a 1536-well pin head.
4; Incubation; 24 hr; 37 degree C in 5% humidified CO2.
5; Reagent; 1 uL; Gly-Phe-7-Amino-4-trifluoromethylcoumarin.
6; Incubation; 30 min; 37 degree C in 5% humidified CO2.
7; Detection; Fluorescence; ViewLux plate reader (PerkinElmer).
8; Reagent; 3 uL; SteadyGlo luciferase solution (Promega).
9; Incubation; 5 min; room temperature.
10; Detection; Luminescence; ViewLux plate reader (PerkinElmer).
NOTES (numbers refer to Sequence numbers above)
1. S2 cells expressing ATXN2-luciferase reporter were suspended in phenol-red free DMEM and dispensed in assay plates using a Multidrop Combi dispenser (Thermo Fisher Scientific).
2. Assay plates were incubated. Evaporation was prevented by covering assay plates with metal lids containing holes to allow gas diffusion.
3. […] Vehicle-only plates, with DMSO being pin-transferred to columns 5-48, were inserted uniformly at the beginning and the end of each library to monitor and record any shifts in assay performance.
5. 125 uM Gly-Phe-7-Amino-4-trifluoromethylcoumarin (MP Biomedicals) working concentration was used at a final concentration of 25 uM.
7. To assess cell viability; the assay plates were read using the ViewLux high-throughput CCD imager (PerkinElmer), wherein single end-point fluorescence measurement was acquired (excitation 405/10; emission 540/25 nm).
8. Detection reagent SteadyGlo Luciferase (Promega) was added to the assay plate.
10. Luminescence is then measured on the ViewLux imager equipped with a clear emission filter using a 2 sec exposure. All screening operations were performed on a fully integrated robotic system (Kalypsys) containing one RX-130 and two RX-90 anthropomorphic robotic arms (Staubli).
Inglese J, Shamu CE and Guy RK, Reporting data from high throughput screening of small molecule libraries, Nature Chemical Biology, 2007, 3(8): 438-441. doi.org/10.1038/nchembio0807-438.
For orientation: Counterscreens check selectivity or assay interference.
Take `NC(Cc1ccccc1)c1csc(Nc2cc(Oc3ccccc3)ncn2)n1` (stereo not given): the Potency was 31.6 µM (active).
Consider `COc1ccc(CCNc2ncnc3sc(C(=O)N4CCCC4)c(C)c23)cc1OC`, for which the Potency result is “inactive”.
The result for `NC(=O)CSC1=Nc2ccccc2C2=NC(CCC(=O)NCc3ccc(F)cc3)C(=O)N12` (stereo not given) reads “inactive”.
The result for `Cc1ccc(-c2ccc(C(=O)N3CCc4nnc(CNC(=O)c5ccccc5)n4CC3)cc2)cc1` reads “inactive”; that for `CC1=Nn2c(nnc2-c2ccccc2)SC1`, “inactive”.
The result for `CCc1ccc2c(c1)C1(NN=C(c3ccccc3)S1)C(=O)N2` (stereo not given) reads 3.16 µM (active); that for `O=C1NC(=O)C2C1C(c1ccc([N+](=O)[O-])cc1)=NN2Cc1ccccc1` (stereo not given), “inactive”.
Turning to `CC(C)C(=O)NC(C)c1nnc2n1CCN(Cc1cccc3ncccc13)CC2` (stereo not given), the Potency entry was “inactive”.
With `COC(=O)c1c(OCc2ccc(F)cc2)cc(=O)n2c1CCN(Cc1ccc3cccnc3c1)CC2`, the Potency result is “inactive”.
Regarding `CC(C)NC(=O)N1Cc2cc(C(=O)NCC(F)(F)F)nc(-c3cccc(-c4cc5ccccc5o4)c3)c2[C@@H]1CCO`, the Potency entry is “inactive”.
Consider `O=C(/C=C/c1ccc(Cl)cc1)Nc1ccc(Br)cn1`, for which the Potency entry is “inactive”.
On to `Cc1ccc(CNC(=O)CSC2=Nc3ccccc3C3=NC(C)C(=O)N23)cc1` (stereo not given), for which the Potency result is “inactive”.
For `COc1ccc(C(NC(=O)C2CCN(CCCc3ccccc3)CC2)c2cccs2)cc1` (stereo not given), the Potency result is “inactive”.
Take `COc1ccc(C2(Nc3cccc(F)c3)C(=O)c3ccccc3C2=O)cc1`: the Potency entry is “inactive”.
With `O=C(NCCc1ccccc1)c1cccc(NC(=O)c2ccccc2)c1` the entry was “inactive”.
With `COCC(=O)Nc1cc(C(=O)N2CCCC(c3ccccc3)CC2)c2c(c1)nc(-c1ccncc1)n2C` (stereo not given) the entry was “inactive”.
Take `COc1ccc(CCNC(=O)c2ccc(-n3c(C)cc4c3CCCC4)cc2)cc1OC`: the Potency result is “inactive”.
With `O=C(C(=O)N1CCOc2ccc(CN3CCN(Cc4ccccn4)CC3)cc2C1)c1ccccc1` the entry was “inactive”; with `CO[C@H]1[C@H](NC(=O)C(C)C)c2ccccc2C12CCN(Cc1cnc(N(C)C)s1)CC2`, “inactive”; with `O=C(CCl)Nc1cccc(CP(=O)(c2ccccc2)c2ccccc2)c1`, 14.1 µM (active).
On to `S=C(NCCCc1ccccc1)Nc1ccc(Br)cc1`, for which the Potency entry was “inactive”.
The result for `C[C@H]1C[C@H]2[C@@H]3CCC4=CC(=O)C=C[C@]4(C)[C@@H]3C(=O)C[C@]2(C)[C@@]1(O)C(=O)CO` reads “inactive”; that for `O=C(CC1N=C2c3ccccc3N=C(SCc3cccc(Cl)c3)N2C1=O)NCc1ccc2c(c1)OCO2` (stereo not given), 31.6 µM (active).
Consider `O=C(NC(c1ccc(Cl)cc1)c1cnccn1)C1CCN(Cc2ccc(Cl)cc2)CC1` (stereo not given), for which the Potency result was “inactive”.
With `O=C(CSCc1ccccc1)Nc1ccccc1`, the Potency result is “inactive”.
With `CN(C)CCNC(=O)c1cccc(-c2cnc3c(NC=O)cc(-c4cccc(C(F)(F)F)c4)cn23)c1`, the Potency result was “inactive”.
The result for `Cn1nc(-c2ccccc2)c2cc([N+](=O)[O-])ccc21` reads “inactive”; that for `CC(C)(C)C(=O)c1c(N)[nH]c(C(=O)c2ccccc2)c1-c1ccc(F)cc1`, “inactive”; that for `C=CC(=O)Nc1ccc(Nc2ccnc(Nc3ccc(N4CCN(C)CC4)cc3)n2)cc1`, 14.1 µM (active).
With `CCOc1ccc(NS(=O)(=O)c2ccc(N)cc2)nn1`, the Potency result is “inactive”.
With `Cc1nc2ccccc2nc(C)c1=NOCc1ccc(Cl)cc1Cl` the entry was “inactive”; with `CCC1(C2CCN(C(=O)c3cccc(F)c3F)CC2)NC(=O)N(CCc2scnc2C)C1=O` (stereo not given), “inactive”; with `COc1ccccc1-c1nnc2n1N=C(c1ccc(OC(F)F)c(OCC3CC3)c1)CS2`, “inactive”.
The result for `CCOC(=O)[C@H](CCc1ccccc1)N[C@@H](C)C(=O)N1CC2(C[C@H]1C(=O)O)SCCS2` reads “inactive”.
With `NC(N)=N/N=C/c1ccc(OCc2ccc(Cl)cc2Cl)cc1` the figure was 35.5 µM (active); with `CCOC(=O)c1scc(-c2ccccc2)c1S(=O)(=O)Nc1ccccc1F`, “inactive”; with `NCCCNC(=S)NCCCN(Cc1ccc(Cl)cc1)c1ccc(Br)cn1`, 35.5 µM (active).
As to `COc1ccc(C2=Nn3c(nnc3-c3ccccc3OC)SC2)cc1OC1CCCC1`, the Potency is 15.8 µM (active).
In the case of `COc1ccccc1C1CN(CCNC(=O)C2=CCCC2)Cc2ccccc2O1` (stereo not given), the Potency result was “inactive”.
The result for `O=C(Nc1cccc2cccnc12)c1ccc2sc([C@H]3C[C@H](O)[C@@H](CO)O3)nc2c1` reads “inactive”; that for `Cc1cccc(N2CCN(c3ccc(NC(=O)/C=C\C(=O)O)cc3)CC2)c1`, “inactive”.
The result for `O=C1CC(c2ccccc2)=NN1c1ccc([N+](=O)[O-])cc1` reads 21.2 µM (active); that for `CN1CCN(c2ccc(NC(=O)c3cc(Cl)c4c(c3)OCCO4)cc2)CC1`, “inactive”.
The result for `Cc1ccccc1-c1csc(C(O)c2cccc(Cl)c2)n1` (stereo not given) reads “inactive”; that for `COc1ccc(Cl)cc1N(CC(=O)N/N=C/c1ccc(OCC(N)=O)cc1)S(C)(=O)=O`, “inactive”.
